In PubChem BioAssay (EPA / NIEHS):
Active and inactive are the calls of the source. Rule for the calls: active = hit-call score of the fitted dose curve at least 0.9, where 1 is the maximum; inactive = score below 0.9.

Legend:
[1] = APR_HepG2_CellLoss_72hr: Apredica 72-hour HepG2 Assay for Cell Loss (AID 2282915); settings: high-content imaging
In short: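 HepG2 cells were exposed for 72 hr to compounds at 0.39–200 uM (ten concentrations, duplicate) in 0.5% v/v final DMSO. Nuclei were stained with Hoechst 33342 after 3.7% formaldehyde fixation, imaged at 20x, and counted; fits bidirectional versus DMSO.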

[2] = APR_HepG2_P-H2AX_72hr: Apredica 72-hour HepG2 Assay for H2AX Phosphorylation (AID 2282916); settings: imaging, actives raise or lower the signal;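 note: phospho-histone H2A.x immunostain intensity per cell marking DNA damage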
In short: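 HepG2 cells treated 72 h at 0.39–200 uM, 0.5% DMSO final, duplicates. Formaldehyde-fixed, Triton-permeabilised, immunostained for phospho-H2A.x with Hoechst; fluorescence imaged at 20x, bidirectional fit versus DMSO.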

[3] = APR_HepG2_MitoMembPot_72hr: Apredica 72-hour HepG2 Assay for Mitochondrial Membrane Potential (AID 2282917); settings: imaging, actives raise or lower the signal
In short: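 HepG2 cells exposed 72 h to compounds at 0.39–200 uM (0.5% v/v DMSO, duplicates); MitoTracker Red CMXRos 250 nM loaded 30 min before 3.7% formaldehyde fixation, imaged by HCS fluorescence. Bidirectional fit versus DMSO.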

[4] = APR_HepG2_MitoticArrest_72hr: Apredica 72-hour HepG2 Assay for Mitotic Arrest (AID 2282918); settings: high-content imaging, actives raise or lower the signal
In short: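 HepG2, 72 hr exposure, 0.39–200 uM in duplicate, 0.5% v/v DMSO final. Formaldehyde-fixed, Triton-permeabilized, anti-phospho-histone H3/FITC plus Hoechst. ArrayScan imaging at 20x; curves fit bidirectionally against DMSO baseline.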

[5] = APR_HepG2_MicrotubuleCSK_72hr: Apredica 72-hour HepG2 Assay for Microtubule CSK Stabilty (AID 2282919); settings: HepG2 microtubule cytoskeleton, high-content imaging, actives raise or lower the signal
In short: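 HepG2 human liver cells were dosed for 72 h at ten concentrations from 0.39 to 200 uM in duplicate (0.5% v/v DMSO final). Fixed, permeabilized cells were immunostained for alpha-tubulin (Cy5) with a Hoechst counterstain and imaged at 20x.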

[6] = APR_HepG2_P-H2AX_24hr: Apredica 24-hour HepG2 Assay for H2AX Phosphorylation (AID 2282920); settings: high-content imaging, actives raise or lower the signal
In short: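 HCS fluorescence imaging of phospho-H2A.x immunostain (with Hoechst 33342 nuclear counterstain) in HepG2 after 24 hr compound exposure; 10 concentrations, 0.39–200 uM, duplicate wells, 0.5% v/v DMSO. Gain or loss of signal fitted relative to DMSO baseline.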

[7] = APR_HepG2_StressKinase_72hr: Apredica 72-hour HepG2 Assay for Stress Kinase (AID 2282921); settings: HepG2 stress kinase (phospho-c-Jun) imaging, actives raise or lower the signal
In short: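 HepG2 cells treated 72 hr with 0.39–200 uM compound, 0.5% v/v DMSO, duplicate wells. After formaldehyde fixation and Triton permeabilization, stained with anti-phospho-c-Jun (1:500) and Cy3 secondary, imaged at 20x. Fitted in both directions against DMSO.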

[8] = APR_HepG2_StressKinase_24hr: Apredica 24-hour HepG2 Assay for Stress Kinase (AID 2282922); settings: HepG2 stress kinase (phospho-c-Jun) imaging, actives raise or lower the signal
In short: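 HepG2 cells exposed 24 hr to compound at 0.39–200 uM (10 concentrations, duplicate), 0.5% v/v DMSO final. Fixed in 3.7% formaldehyde, permeabilized with Triton X-100, immunolabeled for phospho-c-Jun with Hoechst 33342; HCS fluorescence imaging, bidirectional fit versus DMSO.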

[9] = APR_HepG2_p53Act_72hr: Apredica 72-hour HepG2 Assay for p53 Activation (AID 2282923); settings: high-content imaging, actives raise or lower the signal;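 note: average cellular p53 protein immunofluorescence intensity in HepG2 cells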
In short: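 HepG2 cells exposed 72 h to 0.39–200 uM in 0.5% DMSO, duplicates. Fixed, permeabilized cells immunostained for p53 (Cy5) with Hoechst; imaged at 20x, fluorescence analyzed bidirectionally against DMSO.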

[10] = APR_HepG2_MitoMass_72hr: Apredica 72-hour HepG2 Assay for Mitochondrial Mass (AID 2282924); settings: high-content imaging, actives raise or lower the signal;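 note: MitoTracker Red CMXRos stain intensity per cell imaged as mitochondrial mass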
In short: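 HepG2 cells were exposed for 72 hr to compounds at 0.39–200 uM (ten concentrations, duplicate, 0.5% v/v DMSO final). Live cells were stained with 250 nM MitoTracker Red CMXRos for 30 min, then fixed in 3.7% formaldehyde and imaged by HCS fluorescence.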

Measured: AC50

Oc1ccc2ccccc2c1N=Nc1ccccc1
active: [1] 0.606 µM | [2] 2.49 µM | [10] 0.0806 µM
inactive: all other assays above

CC1=C(/C=C/C(C)=C/C=C/C(C)=C/CO)C(C)(C)CCC1
active: [1] 96.6 µM | [2] 19.4 µM | [4] 92.8 µM | [6] 76.5 µM | [10] 112 µM
inactive: [3] | [5] | [7] | [9]

Cc1ccc(C)c(O)c1C
active: [1] 12.4 µM | [4] 13.4 µM | [9] 16.9 µM | [10] 9.74 µM
not listed: [8]
inactive: all other assays above

C=CCc1ccc(O)c(OC)c1
active: [3] 68.6 µM
inactive: all other assays above

O=[N+]([O-])C(CO)(CO)CO
active: [1] 107 µM | [2] 118 µM | [4] 105 µM | [7] 112 µM | [9] 119 µM
inactive: all other assays above

CC1(C)NC(=O)NC1=O
inactive: all assays above

COc1cccc2c1C(=O)c1c(O)c3c(c(O)c1C2=O)C[C@@](O)(C(=O)CO)C[C@@H]3O[C@H]1C[C@H](N)[C@H](O)[C@H](C)O1
inactive: [3]
active: [1] 0.0653 µM | [2] 1.48 µM | [4] 1.37 µM | [5] 0.7 µM | [6] 3.17 µM | [7] 17.6 µM | [8] 8.8 µM | [9] 0.177 µM | [10] 36.6 µM

O=C(O)Cc1ccccc1Nc1c(Cl)cccc1Cl
active: [1] 107 µM
inactive: all other assays above

CCCCCCCCCCCCCCCCCC(=O)O
active: [4] 49.9 µM
inactive: all other assays above

CCOc1ccc2c(c1)C(C)=CC(C)(C)N2
active: [1] 103 µM | [2] 92.7 µM | [4] 78.2 µM | [6] 72.7 µM | [9] 76.1 µM
inactive: all other assays above

Cc1ccc(N(C)C)cc1
inactive: all assays above

Cc1oc(-c2ccccc2)nc1CCOc1cccc2c1ccn2CCC(=O)O
inactive: all assays above

Cc1ccc(C)c(C)c1
not listed: [8]
inactive: all other assays above

CC=Cc1ccc(O)c(OC)c1
inactive: all assays above

c1cc(-c2ccncc2)ccn1
inactive: all assays above

NC(=O)Cn1c(=O)cc(CCN2CCN(c3nccc4sccc34)CC2)c2ccc(F)cc21
active: [1] 82 µM | [2] 101 µM | [4] 98.9 µM | [9] 101 µM
inactive: all other assays above

COc1cc(/C=C/C(=O)CC(=O)/C=C/c2ccc(O)c(OC)c2)ccc1O
active: [1] 9.56 µM | [2] 15.1 µM | [4] 22 µM | [5] 15.9 µM | [6] 76.1 µM | [7] 11.2 µM | [8] 47.9 µM | [9] 19.1 µM | [10] 22.2 µM
inactive: [3]

C[C@]12C=CC(=O)C=C1CC[C@@H]1[C@@H]2C(=O)C[C@@]2(C)[C@H]1CC[C@]2(O)C(=O)CO
inactive: all assays above

O=C(N[C@@H](Cc1ccccc1)[C@@H](O)C(=O)N1C[C@@H](O)[C@@H](O)C1)c1cc2cc(Cl)ccc2[nH]1
active: [1] 104 µM | [2] 107 µM | [3] 97.2 µM | [4] 108 µM | [9] 104 µM
inactive: [5] | [6] | [7] | [8] | [10]

CCCCCCCCCCCCCO
active: [1] 113 µM | [2] 108 µM | [3] 120 µM | [4] 104 µM
inactive: all other assays above

CCOC(=O)CCC(=O)OCC
inactive: all assays above

CNCc1cc(F)ccc1Oc1ccc(Cl)c(Cl)c1
active: [1] 56.9 µM | [2] 59.5 µM | [4] 32.6 µM | [6] 74.4 µM | [9] 63 µM | [10] 178 µM
inactive: [3] | [5] | [7] | [8]

CC1(C)CC(N=C=O)CC(C)(CN=C=O)C1 (stereo not drawn)
active: [2] 101 µM | [4] 93.1 µM | [6] 101 µM
not listed: [8]
inactive: all other assays above

FC(F)(F)C(F)(F)C(F)(F)C(F)(F)C(F)(F)C(F)(F)CCI
inactive: all assays above

C1CCC(SSC2CCCCC2)CC1
active: [1] 97.4 µM | [6] 113 µM | [7] 108 µM | [9] 148 µM
inactive: all other assays above

Cc1cc(=O)[nH]c(=S)[nH]1
inactive: all assays above

NS(=O)(=O)c1cc2c(cc1Cl)NCNS2(=O)=O
inactive: all assays above

Cc1ccccc1Cl
inactive: all assays above

NCC1(Cc2noc(=O)[nH]2)CCCCC1
inactive: all assays above

CCCCCCCCCCC
not listed: [8]
inactive: all other assays above

C=CCOC(=O)c1ccccc1C(=O)OCC=C
not listed: [8]
inactive: all other assays above

COc1cc(C=O)ccc1O
not listed: [8]
inactive: all other assays above

CC(C)(C)c1cc(O)c(C(C)(C)C)cc1O
inactive: [5] | [7] | [10]
active: [1] 51.6 µM | [2] 36 µM | [3] 104 µM | [4] 11.8 µM | [6] 79.4 µM | [9] 12.5 µM

Nc1nc(N)c2nc(CNc3ccc(C(=O)N[C@@H](CCC(=O)O)C(=O)O)cc3)cnc2n1
not listed: [5]
inactive: all other assays above

CN1CCCC1=O
not listed: [5]
inactive: all other assays above

O=C(OCCCCCOC(=O)c1ccccc1)c1ccccc1
active: [1] 100 µM
not listed: [8]
inactive: all other assays above

Cc1nc(-c2ccc3c(c2)CCN(CCC2CCC(NC(=O)/C=C/c4ccc(F)cc4)CC2)CC3)no1 (stereo not drawn)
active: [2] 25.2 µM | [4] 24.2 µM | [7] 16.2 µM | [9] 23.8 µM
not listed: [8]
inactive: all other assays above

CCNc1cccc(C)c1
not listed: [5]
inactive: all other assays above

COc1ccc(C)cc1N
not listed: [8]
inactive: all other assays above

Cc1ccc2ncccc2c1
not listed: [8]
inactive: all other assays above

NCCO
not listed: [8]
inactive: all other assays above

CCCCCCC(=O)OCC
not listed: [8]
inactive: all other assays above
